# Records with an inconclusive call do not appear. Activity calls are given as the source filed them. Calls come from the whole dose curve; as a rule, active = well fitted curve in the direction sought with a large enough effect; inconclusive = small, poorly fitted or top-dose-only effect, or another doubt; inactive = no such curve, though single readings can be large; an effect the other way counts as inactive or inconclusive.
# Molecular target: Cytochrome P450 3A4 (Homo sapiens) (UniProt P08684)
# Test: qHTS Assay for Activators of Cytochrome P450 3A4 (AID 885); note: nearly all actives have a fitted effect of over 65% in size
# Details: recombinant CYP3A4, Luciferin-PPXE luminescence, 60 min; series mostly up to 57.1 µM; activity change, positive = activation: at the top concentration
# Procedure, shortened: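 Human CYP3A4 dealkylates Luciferin-PPXE to luciferin, which luciferase detection converts to light. Substrate was at its KM (25uM), buffer 200mM KPO4, reaction 60 min at RT.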
# Sequence of Cytochrome P450 3A4 (Homo sapiens) (P08684 whole entry, looked up): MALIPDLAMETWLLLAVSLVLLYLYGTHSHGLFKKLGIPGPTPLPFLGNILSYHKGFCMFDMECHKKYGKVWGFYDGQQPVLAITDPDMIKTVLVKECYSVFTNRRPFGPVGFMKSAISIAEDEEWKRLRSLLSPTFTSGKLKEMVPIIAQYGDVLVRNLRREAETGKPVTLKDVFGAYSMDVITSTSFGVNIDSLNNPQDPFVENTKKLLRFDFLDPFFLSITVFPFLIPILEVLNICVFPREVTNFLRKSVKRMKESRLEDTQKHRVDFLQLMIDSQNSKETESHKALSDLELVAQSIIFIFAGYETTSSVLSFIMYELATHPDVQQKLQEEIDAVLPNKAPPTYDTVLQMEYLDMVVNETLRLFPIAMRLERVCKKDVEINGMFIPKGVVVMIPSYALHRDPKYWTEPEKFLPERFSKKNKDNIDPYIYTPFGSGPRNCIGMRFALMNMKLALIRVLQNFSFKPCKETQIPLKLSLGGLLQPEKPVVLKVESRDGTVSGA
row,Structure (SMILES),"activity change, positive = activation"
1,ClC1=C(Cl)C2(Cl)C3C(Cl)C(Cl)CC3C1(Cl)C2(Cl)Cl (stereo unspecified),-89.1% (inactive)
2,CCCCCCCCCCCCCC(=O)O[C@H]1[C@@H](C)[C@@]2(O)[C@@H](C=C(CO)C[C@]3(O)C(=O)C(C)=C[C@@H]23)C2C(C)(C)[C@]21OC(C)=O (stereo partly specified),-76% (inactive)
3,COc1cc2c(cc1O)-c1c(O)c(OC)cc3c1[C@H](C2)N(C)CC3,-46.2% (inactive)
4,COC[C@H]1OC(=O)c2coc3c2[C@@]1(C)C1=C(C3=O)[C@H]2CCC(=O)[C@@]2(C)C[C@H]1OC(C)=O,-46.3% (inactive)
5,C[C@H]1CCCC=CC2C[C@H](O)C[C@@H]2[C@H](O)/C=C\C(=O)O1 (stereo partly specified),-36.1% (inactive)
6,[Cd+2].[Cl-].[Cl-],-39.2% (inactive)

# Molecular target: Cytochrome P450 2D6 (Homo sapiens) (UniProt P10635)
# Test: qHTS Assay for Inhibitors and Substrates of Cytochrome P450 2D6 (AID 891); note: nearly all actives have a fitted effect of over 60% in size; note: potency is the fitted concentration of half-maximal effect;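 for activity change, negative = inhibition: luciferin methyl ether substrate demethylated by CYP2D6 with NADPH regeneration; % is set by controls: 0 for no effect and ±100 for the full control effect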
# Details: recombinant CYP2D6, luciferin-ME EGE luminescence; series mostly up to 57.1 µM; activity change, negative = inhibition: at the top concentration
# Procedure, shortened: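 Luminescent read-out of luciferin formed by 5 nM human CYP2D6 demethylating 30 uM Luciferin-ME EGE (Km level) over 60 min at room temperature after NADPH regeneration addition. Data normalized to full inhibition by 1.43 uM quinidine.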
# Sequence of Cytochrome P450 2D6 (Homo sapiens) (P10635 whole entry, looked up): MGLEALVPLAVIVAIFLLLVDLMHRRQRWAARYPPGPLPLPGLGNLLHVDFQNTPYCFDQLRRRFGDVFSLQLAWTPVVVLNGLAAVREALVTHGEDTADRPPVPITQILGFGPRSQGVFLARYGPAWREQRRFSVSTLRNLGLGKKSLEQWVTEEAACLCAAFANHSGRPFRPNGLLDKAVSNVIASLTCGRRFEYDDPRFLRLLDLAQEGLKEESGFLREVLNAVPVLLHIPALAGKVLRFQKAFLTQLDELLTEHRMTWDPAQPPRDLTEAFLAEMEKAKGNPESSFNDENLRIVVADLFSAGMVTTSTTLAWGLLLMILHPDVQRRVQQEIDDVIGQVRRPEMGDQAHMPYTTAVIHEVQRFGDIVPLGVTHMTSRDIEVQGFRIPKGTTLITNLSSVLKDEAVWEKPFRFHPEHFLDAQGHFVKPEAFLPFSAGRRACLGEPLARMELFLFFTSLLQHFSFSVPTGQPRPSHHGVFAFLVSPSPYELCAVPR
Structure (SMILES),"activity change, negative = inhibition",Potency
C/C=C1\C[C@H](C)[C@](O)(CO)C(=O)OCC2=CCN3CC[C@@H](OC1=O)[C@@H]23,8.17% (inactive),–
C[C@@H]1CCC/C=C\[C@H]2C[C@H](O)C[C@@H]2[C@H](O)/C=C\C(=O)O1,3.87% (inactive),–
CC(C)(C)[C@@]1(O)C[C@@H]2OC(=O)C[C@@]23C(=O)O[C@H]2OC(=O)[C@@H](O)[C@]231,-10.1% (inactive),–
CC1=CC(=O)C2=C(C)C[C@H](O)[C@@H]3[C@@H](OC(=O)[C@H]3C)[C@H]12,0.08% (inactive),–
CC1=C2[C@@H]3OC(=O)[C@H](C)[C@H]3CC[C@@]2(C)C=CC1=O,-3.47% (inactive),–
COc1cc2c(cc1O)-c1c(O)c(OC)cc3c1[C@H](C2)N(C)CC3,–,2510 nM (active)
CC[C@@H]1CN2CC[C@@H]1C[C@H]2[C@@H](O)c1ccnc2ccc(OC)cc12,–,1.6 nM (active)
COc1cc2c(cc1OC)-c1c(OC)c(OC)c(CO)c3c1[C@H](C2)N(C)CC3,-3.46% (inactive),–
C[C@H]1C(=O)O[C@H]2CCN3CC=C(COC(=O)[C@](C)(O)[C@@]1(C)O)[C@H]23,5.58% (inactive),–
OC[C@H]1CCCN2CCCC[C@@H]12,-5.54% (inactive),–
C=C1C/C(=C\C)C(=O)O[C@@H]2CCN3CC=C(COC(=O)[C@]1(C)O)[C@H]23,3.27% (inactive),–
COc1cc2c(cc1OC)-c1c(O)c(OC)cc3c1[C@@H](C2)N(C)CC3,–,15800 nM (active)
CCN1C[C@@]2(C)CC[C@H](O)[C@@]34[C@@H]5C[C@H]6[C@H](O)[C@@H]5[C@](O)(C[C@@H]6OC)[C@H](C[C@@H]23)[C@H]14,3.08% (inactive),–

# Molecular target: Cytochrome P450 2C19 (Homo sapiens) (UniProt P33261)
# Test: qHTS Assay for Inhibitors and Substrates of Cytochrome P450 2C19 (AID 899); note: nearly all actives have a fitted effect of over 60% in size; note: potency is the fitted concentration of half-maximal effect; for activity, negative = inhibition: % is set by controls: 0 for no effect and ±100 for the full control effect
# Details: recombinant CYP2C19, luciferin-H EGE luminescence; series mostly up to 57.1 µM; activity, negative = inhibition: at the top concentration
# Procedure, shortened: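 NADPH-dependent conversion of Luciferin-H EGE (10uM, at KM) by 5nM enzyme in 50mM KPO4, 60 min at 37C following 10 min compound preincubation. Stopped with luciferin detection buffer; luminescence read after 20 min.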
# Sequence of Cytochrome P450 2C19 (Homo sapiens) (P33261 whole entry, looked up): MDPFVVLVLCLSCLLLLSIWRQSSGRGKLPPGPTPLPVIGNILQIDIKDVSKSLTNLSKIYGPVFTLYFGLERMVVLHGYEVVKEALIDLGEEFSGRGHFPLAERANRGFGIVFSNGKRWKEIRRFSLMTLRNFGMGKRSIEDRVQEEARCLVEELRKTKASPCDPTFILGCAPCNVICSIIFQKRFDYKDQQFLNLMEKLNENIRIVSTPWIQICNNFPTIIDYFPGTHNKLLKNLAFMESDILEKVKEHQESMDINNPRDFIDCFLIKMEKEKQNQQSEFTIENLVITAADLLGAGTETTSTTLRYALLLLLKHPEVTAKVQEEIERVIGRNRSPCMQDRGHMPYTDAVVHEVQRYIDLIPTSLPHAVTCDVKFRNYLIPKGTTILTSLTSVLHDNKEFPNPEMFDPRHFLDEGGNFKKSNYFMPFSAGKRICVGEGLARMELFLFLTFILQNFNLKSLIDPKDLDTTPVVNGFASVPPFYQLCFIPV
Structure (SMILES),"activity, negative = inhibition",Potency
C/C=C1\C[C@H](C)[C@](O)(CO)C(=O)OCC2=CCN3CC[C@@H](OC1=O)[C@@H]23,-12.1% (inactive),–
C[C@@H]1CCC/C=C\[C@H]2C[C@H](O)C[C@@H]2[C@H](O)/C=C\C(=O)O1,-8.14% (inactive),–
CC(C)(C)[C@@]1(O)C[C@@H]2OC(=O)C[C@@]23C(=O)O[C@H]2OC(=O)[C@@H](O)[C@]231,-4.71% (inactive),–
CC(C)[C@@]1(NC(=O)[C@@H]2C[C@H]3c4cccc5[nH]cc(c45)C[C@@H]3N(C)C2)O[C@@]2(O)[C@H]3CCCN3C(=O)[C@@H](Cc3ccccc3)N2C1=O,–,3160 nM (active)
CC1=CC(=O)C2=C(C)C[C@H](O)[C@@H]3[C@@H](OC(=O)[C@H]3C)[C@H]12,-18.9% (inactive),–
COc1cc2c(cc1O)CCN[C@H]2C,-13.8% (inactive),–
CC1=C2[C@@H]3OC(=O)[C@H](C)[C@H]3CC[C@@]2(C)C=CC1=O,-40.3% (inactive),–
CC[C@@H]1CN2CC[C@@H]1C[C@H]2[C@@H](O)c1ccnc2ccc(OC)cc12,39.5% (inactive),–
COc1cc2c(cc1OC)-c1c(OC)c(OC)c(CO)c3c1[C@H](C2)N(C)CC3,-34.9% (inactive),–
C[C@H]1C(=O)O[C@H]2CCN3CC=C(COC(=O)[C@](C)(O)[C@@]1(C)O)[C@H]23,-11.6% (inactive),–
COC1=C[C@H]2[C@@H]3Cc4ccc(OC)c(O)c4[C@@]2(CCN3C)CC1=O,17.2% (inactive),–
OC[C@H]1CCCN2CCCC[C@@H]12,5.95% (inactive),–
C=C1C/C(=C\C)C(=O)O[C@@H]2CCN3CC=C(COC(=O)[C@]1(C)O)[C@H]23,-0.815% (inactive),–
COc1ccc(C[C@@H]2NC[C@H](O)[C@H]2OC(C)=O)cc1,30.9% (inactive),–
CCN1C[C@@]2(C)CC[C@H](O)[C@@]34[C@@H]5C[C@H]6[C@H](O)[C@@H]5[C@](O)(C[C@@H]6OC)[C@H](C[C@@H]23)[C@H]14,12.1% (inactive),–

# Molecular target: Muscarinic acetylcholine receptor M1 (Rattus norvegicus) (UniProt P08482)
# Test: qHTS Assay for Antagonists of Acetylcholine Muscarinic M1 Receptor: Kinetic Measurement of Intracellular Calcium Response (AID 943); note: nearly all actives have a fitted effect of over 75% in size; note: potency is the fitted concentration of half-maximal effect;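 for activity change, negative = inhibition: Fluo-4 calcium signal as peak divided by basal fluorescence over 4 min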
# Details: M1-expressing cells, kinetic intracellular calcium fluorescence; series mostly up to 35.3 µM; activity change, negative = inhibition: at the top concentration
# Procedure, shortened: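 Antagonism measured as reduction of carbachol-evoked (EC80, 100 nM final) calcium flux in rat M1-CHO cells after 10 min compound exposure. Fluo-4 signal read kinetically; ratio of maximal to basal fluorescence.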
# Sequence of Muscarinic acetylcholine receptor M1 (Rattus norvegicus) (P08482 whole entry, looked up): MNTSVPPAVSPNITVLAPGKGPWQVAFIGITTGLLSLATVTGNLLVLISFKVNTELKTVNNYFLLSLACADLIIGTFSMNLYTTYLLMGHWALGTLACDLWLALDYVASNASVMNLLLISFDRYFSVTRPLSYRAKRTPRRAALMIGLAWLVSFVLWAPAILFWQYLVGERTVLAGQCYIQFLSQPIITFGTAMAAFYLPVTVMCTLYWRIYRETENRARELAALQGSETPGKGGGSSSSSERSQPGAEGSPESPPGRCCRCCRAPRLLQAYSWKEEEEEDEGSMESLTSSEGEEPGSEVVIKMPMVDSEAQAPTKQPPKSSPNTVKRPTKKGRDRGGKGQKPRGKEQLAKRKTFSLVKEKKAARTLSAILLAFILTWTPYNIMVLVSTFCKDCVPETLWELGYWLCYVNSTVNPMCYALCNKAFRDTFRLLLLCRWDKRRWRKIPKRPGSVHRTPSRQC
Structure (SMILES),Potency,"activity change, negative = inhibition"
CCCCCCCCCCCCCC(=O)O[C@H]1[C@@H](C)[C@@]2(O)[C@@H](C=C(CO)C[C@]3(O)C(=O)C(C)=C[C@@H]23)C2C(C)(C)[C@]21OC(C)=O (stereo partly specified),20 nM (active),–
COC[C@H]1OC(=O)c2coc3c2[C@@]1(C)C1=C(C3=O)[C@H]2CCC(=O)[C@@]2(C)C[C@H]1OC(C)=O,–,-22% (inactive)
Oc1cc2c(cc1O)[C@H]1c3ccccc3CN[C@@H]1CC2,–,-31.4% (inactive)

# Molecular target: Pyruvate kinase (Leishmania mexicana) (UniProt Q27686)
# Test: qHTS Validation Assay for Inhibitors of Leishmania Mexicana Pyruvate Kinase (AID 945);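 note: 0% = DMSO only neutral control wells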
# Details: purified L. mexicana pyruvate kinase, enzyme activity, E451W mutant enzyme; series mostly up to 57.5 µM; activity change, negative = inhibition: at the top concentration
# Procedure, shortened: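 Compounds are tested as eight-point concentration series. Reactions contain 0.2 nM LmPYK E451W, 0.5 mM PEP, 0.1 mM ADP, 7 mM MgCl2 and 50 mM KCl at pH 7.2, run 1 h at room temperature, then read by PKLight luminescence.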
# Sequence of Pyruvate kinase (Leishmania mexicana) (Q27686 2-499 E452W): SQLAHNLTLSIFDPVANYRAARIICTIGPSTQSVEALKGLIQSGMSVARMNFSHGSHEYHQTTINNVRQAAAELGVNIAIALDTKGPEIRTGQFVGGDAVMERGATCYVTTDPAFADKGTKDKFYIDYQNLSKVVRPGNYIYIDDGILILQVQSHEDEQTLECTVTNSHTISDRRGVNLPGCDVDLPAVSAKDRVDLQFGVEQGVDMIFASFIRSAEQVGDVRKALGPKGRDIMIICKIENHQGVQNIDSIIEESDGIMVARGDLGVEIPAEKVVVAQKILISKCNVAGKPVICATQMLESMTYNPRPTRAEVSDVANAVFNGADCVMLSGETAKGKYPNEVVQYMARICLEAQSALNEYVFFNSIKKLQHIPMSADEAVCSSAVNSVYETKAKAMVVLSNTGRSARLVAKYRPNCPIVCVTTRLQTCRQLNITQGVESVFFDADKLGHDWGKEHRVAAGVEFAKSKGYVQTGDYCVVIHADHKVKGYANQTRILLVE
row,Structure (SMILES),"activity change, negative = inhibition"
1,CCCCCCCCCCCCCC(=O)O[C@H]1[C@@H](C)[C@@]2(O)[C@@H](C=C(CO)C[C@]3(O)C(=O)C(C)=C[C@@H]23)C2C(C)(C)[C@]21OC(C)=O (stereo partly specified),-5.55% (inactive)
2,COC[C@H]1OC(=O)c2coc3c2[C@@]1(C)C1=C(C3=O)[C@H]2CCC(=O)[C@@]2(C)C[C@H]1OC(C)=O,-7.84% (inactive)
3,C[C@@H]1O[C@@H](O[C@H]2C[C@@H](O)[C@]3(CO)[C@@H]4[C@@H](O)C[C@]5(C)[C@H](C6=CC(=O)OC6)CC[C@@]5(O)[C@H]4CC[C@@]3(O)C2)[C@H](O)[C@H](O)[C@@H]1O,4.71% (inactive)
4,Oc1cc2c(cc1O)[C@H]1c3ccccc3CN[C@@H]1CC2,-13.6% (inactive)
